# In PubChem BioAssay:
# Several values for one entry are separate records, joined by “and”; a condition that tells them apart may be missing. Identical values can stand only once. Unmarked numbers belong to inactive results. This is one part of the list. Activity calls are given as the source filed them. Cut-off read from the data, not from the text of the source, unless noted: active = inhibition above about 30%; inactive = the rest.
# How the values were obtained:
# [1] = molecular target: Nuclear receptor coactivator 3 (Homo sapiens) (UniProt Q9Y6Q9); experiment: NCOA3 GAL4-fusion reporter inhibition – cell-based, luminescence, quadruplicate, confirmation (AID 588792;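 active = mean inhibition over 43.08%, the solvent-only control mean plus 3 SD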;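 note: 0% = DMSO treated cells and 100% = gossypol at 36 µM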); conditions: HEK293 GAL4-SRC3 luciferase reporter, at 3.6 µM, stronger effect = higher value
# [2] = system: transactivating tegument protein VP16 (Human herpesvirus 1), Gal4-VP16 luciferase reporter; experiment: repression of VP16-driven luciferase reporter – cell-based, luminescence, high throughput, counter-screen for SRC3 inhibitor project (AID 588794); conditions: mammalian cells, at 3.6 µM, stronger effect = higher value
# [3] = StAR promoter reporter inhibitors, counter-screen for LRH-1 inverse agonist project, cell-based, luminescence, high throughput (AID 651611; in the data active = inhibition above about 28%); conditions: StAR promoter luciferase reporter counterscreen, at 3.6 µM, stronger effect = higher value
# [4] = molecular target: Nuclear receptor subfamily 5 group A member 2 (Homo sapiens) (UniProt O00482); experiment: NR5A2 activity suppression in reporter cells – cell-based, luminescence, confirmation (AID 651613; in the data active = inhibition above about 42%;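 note: HEK293T cells co-transfected with LRH-1 and StAR promoter luciferase reporter; 0% = vehicle wells and 100% = parental cells lacking receptor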); conditions: cell-based LRH-1 luciferase reporter, inverse agonism; at 3.6 µM; stronger effect = higher value
# [5] = molecular target: Steroidogenic factor 1 (Homo sapiens) (UniProt Q13285); experiment: inverse agonism at SF1 nuclear receptor – cell-based, luminescence, high throughput, counter-screen for LRH-1 inverse agonist project (AID 651614; in the data active = inhibition above about 44%;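 note: cells cotransfected with StAR promoter reporter and SF1 expression vector; 0% = vehicle on cells with receptor and 100% = vehicle on cells lacking receptor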); conditions: cell-based SF1 luciferase reporter, at 3.6 µM, stronger effect = higher value
# [6] = compounds suppressing VP16-driven luciferase signal – cell-based, luminescence, high throughput, counter-screen for LRH-1 inverse agonist project (AID 651615; in the data active = inhibition above about 33%); conditions: Gal4-VP16 luciferase reporter cells, at 3.6 µM, stronger effect = higher value
# [7] = system: transactivating tegument protein VP16 (Human herpesvirus 1); experiment: compounds suppressing VP16-driven luciferase signal – cell-based, luminescence, single concentration, counter-screen for SRC2 inhibitor project (AID 652007; in the data active = inhibition above about 36%); conditions: cell-based VP16 transactivation luciferase reporter, at 8.9 µM, stronger effect = higher value
# [8] = molecular target: Nuclear receptor coactivator 2 (Homo sapiens) (UniProt Q15596); experiment: inhibition of GAL4-SRC2 driven luciferase expression – cell-based, luminescence, HEK293, triplicate, confirmation (AID 652008;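 active = mean inhibition above 46.5%, the solvent-only control mean plus 3 SD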;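 note: 0% = DMSO-treated cells and 100% = Gossypol at 36 µM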); conditions: HEK293 GAL4-SRC2 luciferase reporter, at 8.9 µM, stronger effect = higher value
# [9] = VP16-driven transactivation reporter suppression – cell-based, luminescence, HEK293, counter-screen for COUP-TFII antagonist project (AID 687007; in the data active = inhibition above about 13%); conditions: HEK293 Gal4-VP16 luciferase reporter, at 8.5 µM, stronger effect = higher value
# [10] = molecular target: COUP transcription factor 2 (Homo sapiens) (UniProt P24468); experiment: retest of COUP-TFII reporter suppressors – cell-based, luciferase reporter, HEK293, triplicate, confirmation (AID 687008;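 active = mean inhibition over three repeats above a set limit taken from the earlier primary screen, cut at about 38% in these data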;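 note: 100% = cells given the luciferase reporter alone without the COUP-TF2 vector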); conditions: HEK293 NGFI-A luciferase reporter, luminescence; at 8.5 µM; stronger effect = higher value
# Chain of COUP transcription factor 2 (Homo sapiens) (P24468 whole entry, looked up): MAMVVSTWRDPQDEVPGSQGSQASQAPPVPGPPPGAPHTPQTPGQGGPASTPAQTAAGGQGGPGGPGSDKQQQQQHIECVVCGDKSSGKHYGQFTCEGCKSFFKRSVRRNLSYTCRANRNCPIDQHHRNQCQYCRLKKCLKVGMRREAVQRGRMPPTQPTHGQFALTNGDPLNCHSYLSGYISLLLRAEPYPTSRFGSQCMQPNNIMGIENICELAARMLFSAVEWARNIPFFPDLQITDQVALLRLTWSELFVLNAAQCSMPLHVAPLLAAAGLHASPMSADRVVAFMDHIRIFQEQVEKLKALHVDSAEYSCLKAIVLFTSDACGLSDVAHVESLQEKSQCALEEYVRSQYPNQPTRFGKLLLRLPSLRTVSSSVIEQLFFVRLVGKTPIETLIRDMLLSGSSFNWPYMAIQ
# Chain of Nuclear receptor coactivator 2 (Homo sapiens) (Q15596 whole entry, looked up, the tested form may be a part): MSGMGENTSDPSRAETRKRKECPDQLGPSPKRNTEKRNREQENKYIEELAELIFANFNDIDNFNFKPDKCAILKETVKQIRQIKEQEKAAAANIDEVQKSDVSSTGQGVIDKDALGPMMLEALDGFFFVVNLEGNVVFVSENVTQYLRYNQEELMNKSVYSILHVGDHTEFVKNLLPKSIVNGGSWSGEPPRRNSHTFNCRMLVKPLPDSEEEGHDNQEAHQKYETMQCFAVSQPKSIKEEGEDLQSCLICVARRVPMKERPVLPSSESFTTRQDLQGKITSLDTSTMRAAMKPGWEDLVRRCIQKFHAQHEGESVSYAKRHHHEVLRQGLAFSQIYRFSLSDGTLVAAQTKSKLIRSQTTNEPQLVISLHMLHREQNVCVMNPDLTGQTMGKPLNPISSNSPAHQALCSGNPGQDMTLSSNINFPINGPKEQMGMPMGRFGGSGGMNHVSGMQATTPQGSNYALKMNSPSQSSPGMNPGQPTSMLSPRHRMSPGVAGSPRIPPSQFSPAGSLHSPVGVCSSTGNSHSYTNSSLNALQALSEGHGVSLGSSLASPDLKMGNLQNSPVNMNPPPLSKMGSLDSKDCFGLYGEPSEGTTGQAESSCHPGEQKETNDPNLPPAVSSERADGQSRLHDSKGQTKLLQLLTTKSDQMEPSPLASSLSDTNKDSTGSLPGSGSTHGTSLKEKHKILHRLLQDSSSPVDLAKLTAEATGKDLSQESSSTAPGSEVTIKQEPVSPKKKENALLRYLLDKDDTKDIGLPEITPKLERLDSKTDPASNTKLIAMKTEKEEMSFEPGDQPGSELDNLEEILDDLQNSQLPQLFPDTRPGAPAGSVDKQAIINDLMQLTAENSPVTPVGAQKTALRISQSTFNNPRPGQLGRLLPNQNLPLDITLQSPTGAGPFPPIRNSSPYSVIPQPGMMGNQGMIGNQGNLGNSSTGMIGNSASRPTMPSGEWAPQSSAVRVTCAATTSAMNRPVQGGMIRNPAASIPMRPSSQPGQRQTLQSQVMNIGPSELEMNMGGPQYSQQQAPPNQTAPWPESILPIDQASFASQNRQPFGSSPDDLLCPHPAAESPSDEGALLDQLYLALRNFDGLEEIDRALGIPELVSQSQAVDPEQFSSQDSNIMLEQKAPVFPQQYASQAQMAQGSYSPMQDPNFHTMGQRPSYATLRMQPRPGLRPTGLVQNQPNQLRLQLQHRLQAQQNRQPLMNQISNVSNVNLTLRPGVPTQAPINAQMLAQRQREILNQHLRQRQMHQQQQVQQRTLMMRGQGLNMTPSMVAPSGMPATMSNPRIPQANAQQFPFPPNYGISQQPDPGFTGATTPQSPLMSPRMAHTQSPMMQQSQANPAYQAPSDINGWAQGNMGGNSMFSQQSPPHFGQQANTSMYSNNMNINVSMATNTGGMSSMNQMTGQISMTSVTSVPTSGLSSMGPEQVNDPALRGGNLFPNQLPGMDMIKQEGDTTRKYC
# Chain of Nuclear receptor coactivator 3 (Homo sapiens) (Q9Y6Q9 whole entry, looked up, the tested form may be a part): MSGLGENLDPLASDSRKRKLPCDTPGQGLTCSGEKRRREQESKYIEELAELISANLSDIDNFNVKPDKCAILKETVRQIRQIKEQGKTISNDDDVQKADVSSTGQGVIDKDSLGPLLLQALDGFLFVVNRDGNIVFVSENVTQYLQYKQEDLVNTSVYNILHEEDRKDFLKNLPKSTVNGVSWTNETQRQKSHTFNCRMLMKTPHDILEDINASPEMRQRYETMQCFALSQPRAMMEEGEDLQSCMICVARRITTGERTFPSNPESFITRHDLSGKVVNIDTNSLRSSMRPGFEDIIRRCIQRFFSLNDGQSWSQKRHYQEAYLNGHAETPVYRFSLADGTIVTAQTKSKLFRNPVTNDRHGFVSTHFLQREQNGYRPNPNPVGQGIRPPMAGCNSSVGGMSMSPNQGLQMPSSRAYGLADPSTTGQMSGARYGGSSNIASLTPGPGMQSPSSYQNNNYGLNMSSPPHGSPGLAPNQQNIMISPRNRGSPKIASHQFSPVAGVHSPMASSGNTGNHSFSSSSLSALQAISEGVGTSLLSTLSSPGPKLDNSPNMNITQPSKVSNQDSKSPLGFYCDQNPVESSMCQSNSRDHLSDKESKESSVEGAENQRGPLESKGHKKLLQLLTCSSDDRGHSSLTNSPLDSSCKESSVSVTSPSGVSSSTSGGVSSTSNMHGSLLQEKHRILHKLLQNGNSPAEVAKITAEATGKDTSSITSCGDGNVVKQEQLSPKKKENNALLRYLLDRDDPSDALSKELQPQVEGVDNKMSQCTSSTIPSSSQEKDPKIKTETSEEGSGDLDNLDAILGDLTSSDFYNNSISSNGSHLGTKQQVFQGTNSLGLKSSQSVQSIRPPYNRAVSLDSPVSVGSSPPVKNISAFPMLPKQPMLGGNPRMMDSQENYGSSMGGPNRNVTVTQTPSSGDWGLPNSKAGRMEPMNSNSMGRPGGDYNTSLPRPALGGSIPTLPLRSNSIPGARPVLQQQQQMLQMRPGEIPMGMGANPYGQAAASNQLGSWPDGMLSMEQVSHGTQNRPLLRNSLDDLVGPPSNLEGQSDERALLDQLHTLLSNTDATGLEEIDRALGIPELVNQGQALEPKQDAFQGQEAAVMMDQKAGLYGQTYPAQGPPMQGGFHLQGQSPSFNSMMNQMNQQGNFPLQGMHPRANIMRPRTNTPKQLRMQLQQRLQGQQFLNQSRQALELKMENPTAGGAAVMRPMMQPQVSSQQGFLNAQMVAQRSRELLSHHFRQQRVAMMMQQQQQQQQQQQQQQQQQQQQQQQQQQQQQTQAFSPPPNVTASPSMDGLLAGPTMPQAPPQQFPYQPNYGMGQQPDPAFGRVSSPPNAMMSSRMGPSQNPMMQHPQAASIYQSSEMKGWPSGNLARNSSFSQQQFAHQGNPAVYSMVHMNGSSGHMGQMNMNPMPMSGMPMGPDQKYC
# Chain of Steroidogenic factor 1 (Homo sapiens) (Q13285 whole entry, looked up, the tested form may be a part): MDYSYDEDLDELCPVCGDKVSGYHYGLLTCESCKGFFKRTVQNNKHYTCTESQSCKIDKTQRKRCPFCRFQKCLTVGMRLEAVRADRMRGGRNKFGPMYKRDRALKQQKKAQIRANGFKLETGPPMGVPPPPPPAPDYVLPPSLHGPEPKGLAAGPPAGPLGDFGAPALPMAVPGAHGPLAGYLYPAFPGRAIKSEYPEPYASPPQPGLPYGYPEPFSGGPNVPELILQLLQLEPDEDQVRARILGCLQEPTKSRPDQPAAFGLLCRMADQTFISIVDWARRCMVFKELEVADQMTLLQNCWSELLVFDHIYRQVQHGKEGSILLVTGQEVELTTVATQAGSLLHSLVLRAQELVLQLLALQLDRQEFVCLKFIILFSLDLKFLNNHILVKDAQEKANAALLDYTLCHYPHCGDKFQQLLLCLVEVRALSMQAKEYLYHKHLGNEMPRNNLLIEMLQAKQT
# Chain of Nuclear receptor subfamily 5 group A member 2 (Homo sapiens) (O00482 whole entry, looked up): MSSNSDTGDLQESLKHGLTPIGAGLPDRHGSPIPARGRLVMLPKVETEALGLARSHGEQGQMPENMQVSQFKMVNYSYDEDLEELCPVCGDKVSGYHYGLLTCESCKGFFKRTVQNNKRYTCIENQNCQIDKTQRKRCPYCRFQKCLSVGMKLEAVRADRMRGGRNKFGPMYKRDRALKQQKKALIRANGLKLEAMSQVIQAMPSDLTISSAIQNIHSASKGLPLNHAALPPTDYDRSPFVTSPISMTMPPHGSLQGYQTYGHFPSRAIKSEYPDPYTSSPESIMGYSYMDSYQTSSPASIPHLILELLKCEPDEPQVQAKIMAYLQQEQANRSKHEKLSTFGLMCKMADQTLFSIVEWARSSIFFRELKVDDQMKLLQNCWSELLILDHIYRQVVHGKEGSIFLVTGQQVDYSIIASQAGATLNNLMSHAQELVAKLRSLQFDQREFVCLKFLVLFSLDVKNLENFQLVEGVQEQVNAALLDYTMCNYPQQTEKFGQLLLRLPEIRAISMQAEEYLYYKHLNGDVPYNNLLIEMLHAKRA
smiles,measurement,setting,value
CCC1C/C(=C\c2cccnc2)C(=O)/C(=C/c2cccnc2)C1 (configuration not stated),inhibition,[1],15.6%
same,inhibition,[2],78.6% (active)
same,inhibition,[3],60.2% (active)
same,inhibition,[4],103% (active)
same,inhibition,[5],97.7% (active)
same,inhibition,[6],90.7% (active)
C/C(=N\NC(N)=S)C12CC3CC(CC(C3)C1)C2,inhibition,[1],41.6%
same,inhibition,[2],32.8% (active)
same,inhibition,[3],20.4%
same,inhibition,[4],66.1% (active)
same,inhibition,[5],71.4% (active)
same,inhibition,[6],48.1% (active)
same,inhibition,[7],9.52%
same,inhibition,[8],26.9%
CC(C)(C)c1ccc(C2CC2C(=O)N/N=C\c2ccc[nH]2)cc1 (configuration not stated),inhibition,[1],39.8%
same,inhibition,[2],81.5% (active)
same,inhibition,[3],80.9% (active)
same,inhibition,[4],105% (active)
same,inhibition,[5],92% (active)
same,inhibition,[6],87.4% (active)
CC(=O)Nc1ccc(Oc2sc(C(=O)c3ccccc3)c(N)c2C#N)cc1,inhibition,[1],20.5%
same,inhibition,[2],-3.87%
same,inhibition,[3],35.8% (active)
same,inhibition,[4],70.9% (active)
same,inhibition,[5],66.7% (active)
same,inhibition,[6],7.59%
same,inhibition,[7],14.6%
same,inhibition,[8],32.6%
CCOc1ccc(C(=O)O/N=C(\N)c2ccccn2)cc1,inhibition,[1],-0.86%
same,inhibition,[2],-11.6%
same,inhibition,[7],15.8%
same,inhibition,[8],21.9%
COc1ccc(N(C(=O)CCl)C(C(=O)NCCc2ccccc2)c2cccs2)cc1Cl (configuration not stated),inhibition,[1],46.4% (active)
same,inhibition,[2],41.7% (active)
same,inhibition,[7],29.9%
same,inhibition,[8],64.9% (active)
CCOC(=O)c1c(C)nn(-c2ccc(NC(=O)/C=C/C(=O)O)cc2)c1C,inhibition,[1],10.7%
same,inhibition,[2],-2.88%
same,inhibition,[7],8.16%
same,inhibition,[8],62.7% (active)
CC(C)(C)c1ccc(-c2noc(CCC(=O)Nc3cccnc3)n2)cc1,inhibition,[1],41%
same,inhibition,[2],25.7%
same,inhibition,[7],67.8% (active)
same,inhibition,[8],80.8% (active)
CCC(=O)c1ccc(O)c(CC=C(C)C)c1,inhibition,[1],35.8%
same,inhibition,[2],23.9%
same,inhibition,[7],-16.9%
same,inhibition,[8],14.5%
Cc1nc([N+](=O)[O-])c(Sc2nc3ccccc3n2C)n1Cc1ccccc1,inhibition,[1],30.1%
same,inhibition,[2],13.4%
same,inhibition,[7],31.9%
same,inhibition,[8],46.5%
CCCCCCCCCCCCCCCC[n+]1ccccc1,inhibition,[1],16.6%
same,inhibition,[2],25.1%
same,inhibition,[3],23.1% and 10.5%
same,inhibition,[4],47.2% (active) and 54.5% (active)
same,inhibition,[5],57.7% (active) and 48.1% (active)
same,inhibition,[6],52.6% (active) and 48.9% (active)
same,inhibition,[7],13.5%
same,inhibition,[8],-2.51%
CCCCCCC[N+](CC)(CC)CCCCc1ccc(Cl)cc1,inhibition,[1],22.1%
same,inhibition,[2],28.2%
same,inhibition,[4],79% (active)
same,inhibition,[5],66.2% (active)
COc1ccc(-c2csc3ncnc(NCCN4CCOCC4)c23)cc1,inhibition,[1],34.1%
same,inhibition,[2],37.6% (active)
same,inhibition,[7],0.34%
same,inhibition,[8],41.1%
O=C(O)c1ccc(N/N=C/c2ccc3c(c2)OCO3)cc1,inhibition,[1],-1.59%
same,inhibition,[2],-12.1%
same,inhibition,[7],-0.58%
same,inhibition,[8],51.3% (active)
CCc1ccc(/C=C/C(=O)c2c(C)cc(C)[nH]c2=O)cc1,inhibition,[1],55.5% (active)
same,inhibition,[2],50.1% (active)
same,inhibition,[7],17.5%
same,inhibition,[8],40.1%
O=C(N[C@@H](Cc1ccccc1)C(=O)CCl)OCc1ccccc1,inhibition,[1],31.5%
same,inhibition,[2],40.4% (active)
same,inhibition,[7],64.2% (active)
same,inhibition,[8],69.3% (active)
CC(C)N(CC(=O)Nc1ccc(Cl)cc1C(F)(F)F)C(=O)CCl,inhibition,[1],44% (active)
same,inhibition,[2],35.6% (active)
same,inhibition,[7],25.9%
same,inhibition,[8],59.2% (active)
CC(C)(C)C(=O)Nc1ccc(-c2cc3cc(Cl)ccc3o2)cc1,inhibition,[1],-53%
same,inhibition,[2],-26.2%
same,inhibition,[7],-83.9%
same,inhibition,[8],-30.7%
CC[n+]1cc(C)ccc1/C=C/c1ccc(N(C)C)cc1,inhibition,[1],45.1% (active)
same,inhibition,[2],58.8% (active)
same,inhibition,[3],57% (active)
same,inhibition,[4],91.7% (active)
same,inhibition,[5],85.7% (active)
same,inhibition,[6],80% (active)
same,inhibition,[9],-0.96%
same,inhibition,[10],62.6% (active)
CC(=O)CSc1ccc(-c2nc3cc(C)c(C)cc3[nH]2)cn1,inhibition,[1],22.4%
same,inhibition,[2],3.79%
same,inhibition,[7],10.4%
same,inhibition,[8],78.8% (active)
CCN(CC)c1ccc(-n2c(C)c(C(C)=O)c(C(C)=O)c2C)cc1,inhibition,[1],4.48%
same,inhibition,[2],25.7%
same,inhibition,[7],-2.52%
same,inhibition,[8],11.8%
O=C(c1ccc(S(=O)(=O)c2ccc(F)cc2)c([N+](=O)[O-])c1)N1CCCCCC1,inhibition,[1],11.4%
same,inhibition,[2],18.9%
same,inhibition,[7],15.7%
same,inhibition,[8],29.9%
COc1ccc(C(=O)Nc2ccc(C)cn2)c(OC)c1,inhibition,[1],-0.48%
same,inhibition,[2],-4.91%
same,inhibition,[7],23.7%
same,inhibition,[8],49.8% (active)
O=C(/C=C/c1ccccc1)CC(O)(c1ccccc1)C(F)(F)C(F)F (configuration not stated),inhibition,[1],11%
same,inhibition,[2],4.32%
same,inhibition,[7],7.22%
same,inhibition,[8],19.9%
Cc1ccc(NC(=O)c2ccccc2NS(=O)(=O)c2ccc(F)cc2)cc1S(=O)(=O)N1CCCCC1,inhibition,[1],12.2%
same,inhibition,[2],24%
same,inhibition,[7],10.3%
same,inhibition,[8],27.6%
Cc1nnc(SC(=O)N2c3ccccc3Sc3ccccc32)s1,inhibition,[1],80.8% (active)
same,inhibition,[2],28.2%
same,inhibition,[7],37.9% (active)
same,inhibition,[8],60.4% (active)
Cc1ccc(CSC(Nc2ccc(F)cc2)=C(C#N)C#N)cc1,inhibition,[1],4.71%
same,inhibition,[2],28.5%
same,inhibition,[3],19.4%
same,inhibition,[4],59.8% (active)
same,inhibition,[5],59.9% (active)
same,inhibition,[6],45% (active)
same,inhibition,[7],12.8%
same,inhibition,[8],31.9%
COc1ccc(OCC(=O)N/N=C/c2ccc(O[C@@H]3O[C@H](CO)[C@@H](O)[C@H](O)[C@H]3O)cc2)cc1,inhibition,[1],20.5%
same,inhibition,[2],60.1% (active)
same,inhibition,[4],64.5% (active)
same,inhibition,[5],72.1% (active)
O=C(Nc1ccc(OCC(=O)N2CCOCC2)cc1)c1cncc(Br)c1,inhibition,[1],29.6%
same,inhibition,[2],23%
same,inhibition,[7],3.8%
same,inhibition,[8],26.1%
Cc1ccc(-n2nc3c(=O)n(C(C)C(=O)NCCC4=CCCCC4)nc(C)c3c2C)cc1 (configuration not stated),inhibition,[1],22.9%
same,inhibition,[2],47.1% (active)
same,inhibition,[7],3.1%
same,inhibition,[8],29.1%
COC(=O)c1c(C)n(-c2ccc(OC)cc2)c2ccc(O)cc12,inhibition,[1],41.4%
same,inhibition,[2],24.1%
same,inhibition,[7],-4.83%
same,inhibition,[8],28.1%
COc1ccc(/C=C/C(=O)c2ccc3c4c(cccc24)CC3)cc1OC,inhibition,[1],21.5%
same,inhibition,[2],25.6%
same,inhibition,[7],25.2%
same,inhibition,[8],67.6% (active)
CC[C@@]1(O)C(=O)OCc2c1cc1n(c2=O)Cc2cc3c(CN(C)C)c(O)ccc3nc2-1,inhibition,[1],89.8% (active)
same,inhibition,[2],53.2% (active)
same,inhibition,[4],99.7% (active)
same,inhibition,[5],85.7% (active)
same,inhibition,[7],32.9%
same,inhibition,[8],46%
O=C(/C=C\Nc1ccc2c(c1)OCO2)c1ccccn1,inhibition,[1],22.5%
same,inhibition,[2],14.7%
same,inhibition,[7],29.3%
same,inhibition,[8],62% (active)
